Assay outcomes as filed in PubChem BioAssay.
PNC assembly inh: blocks assembly of the perinucleolar compartment. PC3M PTB-GFP, PNC prevalence imaging, 16 h; hits give low values. AID 2417. actives 3.1% (n = 140,000). activity change (PNC), negative = inhibition, % at 10 µM;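 active = readout at or below -70, meaning at least 70% loss of cells showing the perinucleolar compartment, a nuclear body marking cancer cells; inconclusive = readout between -30 and a set limit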
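Compounds are pinned in duplicate onto adhered PC3M cells stably expressing GFP-tagged PTB and incubated 16 h at 37 C. Cells are then fixed, nuclei stained with Hoechst, and PNC-positive cells counted.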
HPGD block: HPGD (human) dehydrogenase inhibition; P15428; purified HPGD, NADH fluorescence kinetic, PGE2 substrate; Potency, µM, hits mostly inhibitors; actives 4.3% (n = 150,000); AID 894
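20 nM HPGD preincubated 15 min at room temperature with compound in 50 mM Tris-HCl pH 8, 0.01% Tween 20. Started with 1 mM NAD+ and 30 uM prostaglandin E2; NADH fluorescence (360/450 nm) read 5 times over 30-s intervals, last minus first.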
ALDH1A1 inh: ALDH1A1 (human) enzyme inhibition. P00352. Purified ALDH1A1, NADH fluorescence, propionaldehyde substrate. Potency, µM (doses to about 75.3 µM), actives largely listed as inhibitors. actives 7.3% (n = 220,000)
Target sequence (P00352 whole entry, looked up): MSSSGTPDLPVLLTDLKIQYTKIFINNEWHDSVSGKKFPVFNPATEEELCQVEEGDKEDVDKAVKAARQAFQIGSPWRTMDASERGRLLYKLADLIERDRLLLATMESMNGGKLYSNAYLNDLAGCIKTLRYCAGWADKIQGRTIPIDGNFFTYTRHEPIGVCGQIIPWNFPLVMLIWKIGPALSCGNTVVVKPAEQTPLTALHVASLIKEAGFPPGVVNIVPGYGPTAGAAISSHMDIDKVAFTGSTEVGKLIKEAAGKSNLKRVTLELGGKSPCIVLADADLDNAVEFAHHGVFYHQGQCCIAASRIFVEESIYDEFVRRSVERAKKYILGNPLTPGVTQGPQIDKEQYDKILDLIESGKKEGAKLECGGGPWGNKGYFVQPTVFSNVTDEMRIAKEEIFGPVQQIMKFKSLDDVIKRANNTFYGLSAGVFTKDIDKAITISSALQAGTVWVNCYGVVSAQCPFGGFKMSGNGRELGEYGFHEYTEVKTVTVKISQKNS
Numbers stand for hits; . = inactive; ? = inconclusive; / = no result shown; [ ] = dose if it differs, or a comment. Rows were chosen to be rich in hits. Some 11% of all compounds tested hit in one or more screens of this group. Unless noted, calls come from the whole dose curve; as a rule, active = well fitted inhibition curve with a large enough effect (not every such curve was filed as active); inconclusive = small, poorly fitted or top-dose-only effect, or another doubt; inactive = no such curve, though single readings can be large or run the other way.

SMILES	PNC assembly inh	HPGD block	ALDH1A1 inh
Cc1ccc2[nH]cc(C(=O)NCc3cccs3)c(=O)c2c1	?	.	15.8µM
O=C(NCc1ccco1)c1ccc(S(=O)(=O)N2CCCCC2)cc1	/	/	.
O=C(c1cccs1)N1CCC(c2nc3c(nnn3Cc3ccccc3)c(=O)[nH]2)CC1	.	/	?
COCCCn1c(=S)[nH]c(C)c(C)c1=O	/	/	.
COc1ccc(OC)c(NC(=O)c2c(NC(=O)CCC(=O)O)sc3c2CCCCC3)c1	.	.	.
CCN(CC)C(=O)C12CC3CC(CC(Br)(C3)C1)C2	/	/	.
COc1ccc(NC(=S)Nc2ccc(OCc3ccccc3)cc2)cc1OC	.	.	18µM
COC(=O)c1ccc(N2C(=O)C3CC(C)=C(C)CC3C2=O)cc1 (configuration not stated)	/	/	.
COC(=O)CCc1n[nH]c(=O)[nH]c1=O	.	.	.
O=C(O)c1ncn(Cc2ccc(Br)cc2)c1C(=O)O	/	/	.
Cc1cc(C)n2nc(CCCCc3nc4nc(C)cc(C)n4n3)nc2n1	/	/	.
Cc1ccc(C(CC(=O)NCc2ccco2)c2ccccc2)c(O)c1 (configuration not stated)	.	15.8µM	.
COCC(=O)N1CCC2(CCCN(Cc3cc(C(F)(F)F)cc(C(F)(F)F)c3)C2)CC1	/	.	.
O=C(N/N=C/C=C/c1ccco1)/C(=C/c1ccccc1)NC(=O)c1ccccc1	.	.	?
Cc1cccc(-n2cc[nH]c2=S)c1C	.	/	11µM
Cc1[nH]n(-c2ccc([N+](=O)[O-])cc2)c(=O)c1C=NCCc1c(C)[nH]c2ccccc12	.	.	.
NC(=O)c1cc(-c2ccccc2)sc1NC(=O)CN1CCCCC1	.	?	.
O=C(CCCCCn1c(=O)[nH]c2ccsc2c1=O)N1CCCCC1	.	14µM	.
COc1ccc(C2NCCc3c2[nH]c2ccccc32)cc1CSc1nc2ccccc2s1 (configuration not stated)	.	.	?
CCOc1ccc(-n2c(=O)c3sccc3n(CC(=O)NCCc3ccc(OC)c(OC)c3)c2=O)cc1	/	/	.
O=C(COC(=O)c1ccccc1OCc1ccc(Cl)cc1)NC1CC1	.	.	.
CC(C)CCN1CCN(Cc2ccc(N3CCNC3=O)cc2)CC1CCO (configuration not stated)	/	/	.
C/C=C/c1ccc(OC(C)[C@@H](O)c2ccc(O)c(OC)c2)c(OC)c1 (some centres not stated)	/	.	?
COc1ccc(C2CC(c3ccc(Br)cc3)=NN2C(=S)Nc2ccccc2)cc1 (configuration not stated)	/	/	11µM
Cc1c(Cl)c(S(N)(=O)=O)cc2c1=NC=NS=2(=O)O	/	.	.[13.5 µM]
SMILES	PNC assembly inh	HPGD block	ALDH1A1 inh
Cc1cc(-c2c(C)[nH]n(-c3ccccc3)c2=O)n[nH]1	/	/	.
Cc1ccc(S(=O)(=O)Nc2cc(C)c(O)c(S(=O)(=O)c3ccc(C)cc3)c2)cc1	.	.	0.63µM
Cc1ccc(C(C)C)c(OCC(=O)Nc2ccc(Cl)cn2)c1	.	.	.
O=C(c1ccco1)N1CCCN(Cc2nc(Cc3ccccc3)no2)CC1	/	/	.
O=C(O)CSc1nnnn1C1CCCCC1	/	/	.
CCCCCCCCCC(=O)Nc1cccnc1	/	/	.
Cc1cccc(OCC(=O)Nc2cccc(C(=O)NCC(C)C)c2)c1	.	.	.
CCN(CC)S(=O)(=O)c1ccc(N2CCOCC2)c(NC(=O)c2cc(-c3ccccn3)nc3ccccc23)c1	/	/	3.5µM
Cc1cc(C)cc(C(=O)NN2CCOCC2)c1	.	.	.
O=C(NCc1ccncc1)/C(=C\c1ccc(F)cc1)NC(=O)c1ccccc1	.	.	.
CSc1ccc(CCNC(=O)CSc2ccsc2[N+](=O)[O-])cc1	.	.	.
O=C(O)CSC1CC(=O)N(c2cccc(Cl)c2)C1=O (configuration not stated)	?	.	10µM
COc1ccc(Cl)cc1-n1c(C)cc(C(=O)O)c1C	.	12.6µM	?
CN(C)c1ccc(CNC2CC(C)(C)NC(C)(C)C2)cc1	.	.	?
Cc1ccc(S(=O)(=O)N2CCCC(C(=O)NC3=NCCS3)C2)cc1 (configuration not stated)	-102.6	.	.
COc1ccc(-c2cc(-c3ccc(C)cc3)nc(SCc3nnc(-c4ccccc4)o3)c2C#N)cc1OC	.	?	?
COc1ccccc1-n1c(SCC(=O)N2CCCC2)nc2cccnc21	-110	?	?
